# Source: PubChem
# Tau fluor counter: Counterscreen qHTS for Inhibitors of Tau Fibril Formation, Fluorescence Polarization. tau K18 P301L Alexa594 fluorescence, heparin fibrillization. Potency, µM (doses to about 57.7 µM), for inactives: top-dose activity change, negative = decrease. 0.93% of 280,000 active; further: potency means the concentration at half of the fitted maximal effect; nearly all actives have a fitted effect of over 55% in size
#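 Human K18 P301L tau (15 uM unlabeled plus 0.24 uM Alexa 594-labeled, final) in 100 mM sodium acetate pH 7 was mixed with compound and 20 uM heparin and incubated 6 hr at 37 C.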
# Tau FP inhib: qHTS for Inhibitors of Tau Fibril Formation, Fluorescence Polarization; Potency, µM (doses to about 57.7 µM), for inactives: at the highest dose activity, negative = inhibition, usual class: inhibitors; Microtubule-associated protein tau (Homo sapiens), P10636; K18 P301L tau heparin fibrillization, Alexa594 FP, 6 h; AID 1468, 2008; 0.39% of 280,000 active; further: potency means the concentration at half of the fitted maximal effect; nearly all actives have a fitted effect of over 55% in size
# Target sequence (P10636 561-689 P618L limits assumed): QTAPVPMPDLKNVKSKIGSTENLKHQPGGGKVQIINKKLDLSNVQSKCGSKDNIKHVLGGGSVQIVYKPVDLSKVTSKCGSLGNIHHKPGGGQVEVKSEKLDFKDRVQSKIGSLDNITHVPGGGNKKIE
#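 Quantitative HTS format: compounds meet 15 uM recombinant K18 P301L tau and Alexa 594-tau tracer in 100 mM sodium acetate pH 7; 20 uM heparin triggers fibrillization at 37 C over 6 hr; FP gives the signal.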
# Coupling enz: qHTS Assay for Inhibitors of Fructose-1,6-bisphosphate Aldolase from Giardia Lamblia: Coupling assay counterscreen | coupling enzyme system counterscreen, AmpLite Red fluorescence | activity change, negative = inhibition, % at 58.2 µM, hits read low | 0.67% of 290,000 active | AID 2472, 2010; in the data active means activity change below about -30%
#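 Fluorescence at 525 nm excitation and 598 nm emission measured inhibition of the coupled detection system without aldolase. Compounds (at 57.5 uM final) were preincubated 10 min at room temperature with coupling enzyme reagent before a 20 min substrate/AmpLite Red step.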
# G9a block: qHTS Assay for Inhibitors of Histone Lysine Methyltransferase G9a; Histone-lysine N-methyltransferase EHMT2 (Homo sapiens), Q96KQ7; G9a H3K9 monomethylation, AlphaScreen, 2 h; Potency, µM (doses to about 102 µM), for inactives: at the highest dose activity, negative = inhibition, actives largely listed as inhibitors; 8.8% of 350,000 active; AID 504332, 2011; further: potency means the concentration at half of the fitted maximal effect; nearly all actives have a fitted effect of over 75% in size
# Target sequence (Q96KQ7 913-1193 limits assumed): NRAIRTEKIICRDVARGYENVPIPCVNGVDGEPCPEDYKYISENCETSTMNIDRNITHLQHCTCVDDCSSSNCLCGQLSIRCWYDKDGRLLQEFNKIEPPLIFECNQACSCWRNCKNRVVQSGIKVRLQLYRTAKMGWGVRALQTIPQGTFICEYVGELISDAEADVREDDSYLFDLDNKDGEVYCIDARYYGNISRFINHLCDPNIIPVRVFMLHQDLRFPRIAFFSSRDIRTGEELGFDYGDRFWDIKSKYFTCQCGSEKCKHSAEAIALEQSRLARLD
#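 G9a (20 nM) preincubated 15 min RT with compounds, then 500 nM biotinylated H3K9 peptide and 20 uM SAM added; 2 h RT reaction. Monomethyl-H3K9 product detected by AlphaScreen with anti-H3K9me1 antibody, streptavidin donor and anti-rabbit IgG acceptor beads.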
# Sfp inh: qHTS Assay for Inhibitors of Bacillus subtilis Sfp phosphopantetheinyl transferase (PPTase) | Potency, µM, for inactives: largest response in the series, negative = inhibition, actives largely listed as inhibitors | Biochemical Sfp PPTase activity, qHTS | 4'-phosphopantetheinyl transferase ffp (Bacillus subtilis), Q9F4F7 | 3.5% of 310,000 active;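 further: the enzyme is Sfp with the accession as filed and its product quenches rhodamine fluorescence; potency means the concentration at half of the fitted maximal effect; 0% = enzyme reaction without inhibitor and -100% = no enzyme wells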
#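 Sfp 15 nM + cpd, 15 min RT; start w/ rhodamine-CoA 5 uM, BHQ-2-YbbR 12.5 uM (final); 50 mM Hepes pH 7.6, 10 mM MgCl2, 0.01% NP-40, 0.01% BSA; read 525/598 nm at 0 and 30 min.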
# Tau fibril ThT: qHTS for Inhibitors of Tau Fibril Formation, Thioflavin T Binding; recombinant tau K18 P301L (four-repeat tau fragment), heparin-induced fibrillization, ThT fluorescence; 2.1% of 270,000 active; Potency, µM (highest dose often 57.4 µM), without a hit: top-dose activity, negative = inhibition, usual class: inhibitors; further: potency means the concentration at half of the fitted maximal effect; nearly all actives have a fitted effect of over 55% in size
#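 Aggregation was driven by heparin (20 uM final) acting on recombinant tau […] bearing P301L in 100 mM sodium acetate pH 7; fibrils were detected with Thioflavin T.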
# * hit, by the source's call; ? = inconclusive; nt = no result shown; [ ] = dose if it differs, or a comment. Hits are enriched below; roughly 11% of the tested compounds scored in any of these assays. Unless noted, the call rests on the fitted dose curve; in most records, active means well fitted curve in the direction sought with a large enough effect; inconclusive means small, poorly fitted or top-dose-only effect, or another doubt; inactive means no such curve, though single readings can be large; an effect the other way counts as inactive or inconclusive. Unless noted, on the % scale 0 is the no-effect control and ±100 the full control effect.
SMILES,Tau fluor counter,Tau FP inhib,Coupling enz,G9a block,Sfp inh,Tau fibril ThT
CCN1CCN(c2ccc(N=Cc3ccc(O)cc3O)cc2)CC1,?,?,-4,nt,-2%,16µM*
COc1cccc(OCc2cc(=O)n3c(-c4ccccc4)csc3n2)c1,-7%,-10%,nt,4%[59 µM],nt,-1%
COc1ccc(C2(CNC(=O)/C=C/c3ccco3)CCCC2)cc1OC,-4%,-4%,-4,?,22µM*,-15%
CCC1CCC2(CC1)NC(=O)N(CC(=O)Nc1cccc(S(=O)(=O)N(C)c3ccccc3)c1)C2=O (centres undefined),nt,nt,nt,5.6µM*,nt,nt
O=C(CCN1C(=O)/C(=C\c2ccccc2)SC1=S)N1CCCCC1,nt,nt,-2,-11%[59 µM],3%,nt
COc1ccccc1CNC(=O)CCCn1c(=O)c2ccccc2n(CC(=O)Nc2c(C)cc(C)cc2C)c1=O,-2%,?,nt,4%[59 µM],nt,4%
O=C1C(=O)N(CCN2CCOCC2)C(c2ccccc2)/C1=C(\O)c1ccc2c(c1)OCCO2 (centres undefined),nt,nt,nt,?,11%,nt
N#Cc1cc([N+](=O)[O-])ccc1NC(=O)COC(=O)C12CC3CC(CC(C3)C1)C2,?,8%,2,nt,?,?
CCOC(=O)c1c(NC(=O)C(C)Oc2ccc(Cl)c(C)c2)sc2c1CCCC2 (centres undefined),-9%,?,nt,3.2µM*,nt,?
CCC1CCCCN1CCCNC(=O)c1ccc2c(c1)N(Cc1ccc(Cl)cc1)C(=O)c1ccccc1S2(=O)=O (centres undefined),?,-7%,nt,?,nt,?
Cn1cccc1/C=N/n1c(-c2ccc(C(C)(C)C)cc2)n[nH]c1=S,-25%,6%,nt,7.9µM*,-2%,?
COc1ccccc1C(c1nnnn1CCc1ccccc1)N1CCN(c2ccccc2)CC1 (centres undefined),-13%,2%,-3,?,6%,-8%
CCc1ccc2c(CN3CCc4cc(OC)c(OC)cc4C3)cc(=O)oc2c1,-8%,?,0,8.9µM*,-6%,?
Fc1cccc(Cl)c1CSc1ncn[nH]1,1%,-3%,-5,59%[12.7 µM],8%,9%
Cc1ccc(NC(=O)CN2C(=O)N/C(=C/c3ccc(C)o3)C2=O)cc1,-13%,?,-3,35µM*,10µM*,?
N#C/C(=C\c1ccc(-c2cc(Cl)ccc2Cl)o1)C(=O)Nc1ccccc1C(=O)O,-7%,-4%,nt,?,nt,7.1µM*
N#Cc1c(NC(=O)/C=C/c2ccco2)sc2c1CCCC2,-17%,1%,-1,?,?,?
O=S(=O)(c1ccccc1)c1cc(O)ccc1O,-9%,-10%,-3,50µM*,-15%,-8%
Cc1cc(NC(=O)COC(=O)C(C)Oc2ccc(Cl)cc2Cl)no1 (centres undefined),nt,nt,0,-4%,11%,nt
CCc1nnc(NC(=O)c2ccc(OC)cc2)s1,-14%,-11%,-2,-5%[59 µM],8%,-14%
NC(=O)c1sc2nc3c(c(-c4ccco4)c2c1N)CCC3,-18%,4%,-25,?,10µM*,?
CC1CC(=O)C2=C(C1)Nc1ccccc1SC2c1ccc(F)cc1 (centres undefined),?,4%,-7,1%[59 µM],1%,-7%
CCc1ccc2oc(=O)cc(CN3CCN(Cc4ccccc4)CC3)c2c1,nt,nt,2,45µM*,3%,nt
COc1cccc2c1ncc1c(-c3ccc(C)cc3)nn(-c3ccc(F)cc3)c12,-2%,-7%,nt,31%[59 µM],nt,-3%
COc1ccccc1N1CCN(C2CCN(S(=O)(=O)c3ccc(C)cc3)CC2)CC1,-8%,5%,0,16%[59 µM],3%,-12%
SMILES,Tau fluor counter,Tau FP inhib,Coupling enz,G9a block,Sfp inh,Tau fibril ThT
COc1ccc(Nc2nc(-c3c[nH]c4ccccc34)cs2)cc1,13µM*[quencher],?,-6,?,-22%,8.9µM*
O=C1CN(C(=O)COC(=O)c2ccc(N3CCCCCC3)c([N+](=O)[O-])c2)c2ccccc2N1,?,?,5,40µM*,1%,?
CCCCn1c(-c2ccco2)n[nH]c1=S,2%,-9%,-2,5µM*,-69%,6%
O=C(CN1C(=O)/C(=C/c2cccc(Br)c2)SC1=S)NCCCN1CCOCC1,nt,nt,nt,nt,-21%,nt
Cc1c(NS(=O)(=O)c2cccc(C(=O)O)c2)c(=O)n(-c2ccccc2)n1C,-10%,2%,0,-3%[59 µM],7%,-10%
COc1ccc(OC)c(CNC(=O)c2c(C)oc3ncn(CC(C)C)c(=O)c23)c1,-27%,-5%,nt,-11%[59 µM],nt,-9%
CCC(C)NC(=O)Cn1c(=O)c2cccn2c2ccc(F)cc21 (centres undefined),-16%,1%,nt,-19%[59 µM],nt,?
Cc1ccc(C2/C(=C(\O)c3ccc4c(c3)OCCO4)C(=O)C(=O)N2CCCN(C)C)o1 (centres undefined),3%,-1%,5,45µM*,-10%,4%
Cc1cc(C(=O)COC(=O)c2cc(O)c3ccccc3c2O)c(C)n1CC1CCCO1 (centres undefined),?,?,-46*,10µM*,79µM*,14µM*
CCCn1c(CCc2ccccc2)n[nH]c1=S,7%,0%,4,40µM*,4%,3%
CCOC(=O)c1cc2occc2n1CC(=O)Nc1ccc(OC)cc1OC,?,7%,0,40µM*,-11%,?
O=C(NCc1ccccc1CN1CCCC1)c1cccc(S(=O)(=O)N2CCOCC2)c1,nt,nt,nt,7%[59 µM],nt,nt
CCOc1ccccc1N(CC(=O)Nc1ccccc1F)S(=O)(=O)c1ccccc1,nt,nt,-2,18%,7%,nt
COc1ccc2c(c1)-c1nc(/N=C/c3c(O)ccc4ccccc34)sc1CC2,?,?,-38*,1.6µM*,-26%,22µM*
O=C(NN1C(=O)NC2(CCCCC2)C1=O)c1ccc(-c2ccc([N+](=O)[O-])cc2)o1,nt,nt,nt,79µM*,10%,nt
Cc1c(C(=O)N2CCC(C)CC2)sc2ncn(CC(=O)N3CCC(C)CC3)c(=O)c12,nt,nt,2,?,11%,nt
CCOC(=O)CN1C(=O)S/C(=C/c2ccc(C)o2)C1=O,nt,nt,-10,32µM*,-24%,nt
O=C1CN(C(=O)COC(=O)c2cccc(S(=O)(=O)NCc3ccccc3)c2)c2ccccc2N1,-20%,-14%,-1,-6%[12.7 µM],3%,-5%
COC(=O)c1ccc(NC(=O)CNCc2ccncc2)cc1,-8%,-1%,-2,3.2µM*,?,-15%
O=C1c2cccnc2C(Nc2ccccc2Br)N1Cc1ccco1 (centres undefined),-5%,3%,1,50µM*,56µM*,-17%
CC1CCc2c(sc3nnn(CCCCOc4ccc(Cl)cc4)c(=O)c23)C1 (centres undefined),-5%,0%,nt,13µM*,nt,-12%
